KCNQ2 block: blocks the rat KCNQ2 potassium channel; O88943; CHO-K1 KCNQ2, FluxOR thallium flux, 20 min; stronger effect = lower value; B-score at 10 µM; 1.1% of 310,000 active;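 active = fluorescence ratio B-score at most minus 3 library SDs, with starting brightness B-score within 2 library SDs, cut at about -5.5 in these data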
KCNQ2 pot: potentiators of rat KCNQ2 potassium channel. B-score at 10 µM. CHO-K1 KCNQ2, FluxOR thallium flux fluorescence; stronger effect = higher value. O88943. AID 2239. 0.54% of 310,000 active;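 active = fluorescence ratio B-score at least 3 SD of library B-scores, with initial fluorescence B-score within 3 of them, cut at about 5.3 in these data; same plate scores as AID 2156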;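 also: B-score of peak minus minimum over baseline fluorescence ratio after K+ and Tl+ stimulus; positive B-score means potentiation of KCNQ2 with more thallium influx and brighter signal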
KCNQ2 block conf: rat KCNQ2 channel inhibition, confirmatory screen; 57% of 1,000 active; activity change, negative = inhibition, % at 10 µM; KCNQ2-expressing cells, thallium flux; stronger effect = lower value; shares compounds with KCNQ2 block;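 also: 0% = vehicle wells and values are ratio percent relative to vehicle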
KCNQ1 spec: KCNQ2 inhibitor that also affects human KCNQ1 channel; AID 493026; KCNQ1-expressing cells, FluxOR thallium flux fluorescence; stronger effect = lower value; activity change, negative = inhibition, % at 10 µM; 15% of 1,000 active; shares compounds with KCNQ2 block;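 active = activity change at least 3 SD of negative controls below their mean in both duplicate wells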;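 also: CHO cells stably transfected with KCNQ1 and depolarized by potassium stimulus; peak minus minimum fluorescence over baseline after thallium addition; 0% = vehicle negative control and -100% = blank without thallium stimulus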
CHO parental ctr: counter-screen for KCNQ2 inhibitors: effect in parental CHO cells. shares compounds with KCNQ2 block. thallium flux counter-screen; stronger effect = lower value. activity change, % at 10 µM. 14% of 1,000 active. AID 493029;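 also: 0% = vehicle negative controls with stimulus buffer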
KCNQ2 patch conf: confirmation of rat KCNQ2 potassium channel inhibitors. shares compounds with KCNQ2 block. KCNQ2-expressing cells, automated patch clamp current. calls only at 10 µM. 49% of 550 active
* = called active by the depositor; i = inactive; . = no result given; + = active, no number. Only some compounds are listed: those with a hit (about 1.6% of all), similar ones and a draw of the others. Unless noted, no rule for the calls is given here.

SMILES	KCNQ2 block	KCNQ2 pot	KCNQ2 block conf	KCNQ1 spec	CHO parental ctr	others
CSC(SC)=C(C#N)C(=O)c1ccccc1	-7.92*	-7.92	i	i	i
Cc1cc(C)c(-c2noc(C(=O)OC(C)(C)C)c2C(=O)OC(C)(C)C)c(C)c1	-10.2*	-10.2	i	i	i
C=CCn1c(SCC(N)=O)nnc1-c1cccc(Br)c1	i	0.43	.	.	.
CCOC(=O)CSc1nc(C(C)(C)C)cc(C(F)(F)F)c1C#N	i	0.2	.	.	.
COc1ccc(C(O)Cn2cc([N+](=O)[O-])nc2C)cc1 (stereo not given)	i	.	.	.	.
CC(C(=O)Nc1ccccc1)C(=O)Nc1ccccc1	i	0.59	.	.	.
CC(CN1CCN(C)CC1)OC(=O)c1cccc(F)c1 (stereo not given)	i	.	.	.	.
Cc1ccccc1C(=O)Nc1sc(C)c(C)c1C(=O)c1ccccc1	-9.56*	-9.56	-33.0%*	-32.0%*	-27.0%*	KCNQ2 patch conf=i
Cc1ccc(CNCC(O)(c2ccc(F)cc2)c2ccc(F)cc2)cc1	i	.	.	.	.
COc1ccc(N2CCN(S(=O)(=O)c3cc(C)ccc3OC)CC2)cc1	i	.	.	.	.
COc1ccc(N2CCN(C3CCCN(C(=O)CN4CCCC4=O)C3)CC2)cc1 (stereo not given)	i	1.47	.	.	.
CCCOc1ccc(/C=C/C(=O)OCC(=O)N(C)c2c(N)n(Cc3ccccc3)c(=O)[nH]c2=O)cc1OCC	i	.	.	.	.
OCCN1CCN(c2nc(-c3ccccc3)c3cc(Cl)ccc3n2)CC1	i	.	.	.	.
O=[N+]([O-])c1ccc(Cl)c(/C=N/N2CCN(Cc3ccccc3Cl)CC2)c1	-7.24*	-7.24	i	i	i
Cc1onc(-c2ccccc2)c1C(=O)Nc1nnc(CC(C)(C)C)s1	i	.	.	.	.
CCOc1cc(NC(=O)c2ccccc2C)c(OCC)cc1NC(=O)C1=Cc2ccccc2OC1	i	.	.	.	.
O=C(CCNc1ccccc1)c1cccc([N+](=O)[O-])c1	-7.93*	-7.93	i	i	i
COc1ccc(OC)c(S(=O)(=O)N2CCCC(C(=O)NCCN3CCOCC3)C2)c1 (stereo not given)	i	0.69	.	.	.
COc1cc(OC)cc(C(=O)Nn2cc(C(=O)Nc3c(F)cccc3F)c3ccccc3c2=O)c1	-6.86*	-6.86	i	i	i
CN1CCN(CCCN2c3ccccc3Sc3ccc(C(F)(F)F)cc32)CC1	-8.12*	-8.12	-34.0%*	i	i	KCNQ2 patch conf=i
O=C(CC(c1ccccc1)c1ccccc1)NCC1CCCO1 (stereo not given)	i	.	.	.	.
Cc1cccc(-n2nc3c(c2NC(=O)CCCl)CSC3)c1	i	.	.	.	.
O=C(c1c[nH]c2ccccc12)C(Cl)c1ccccc1 (stereo not given)	i	0.37	.	.	.
CN(C)CCNC(C(=O)Nc1cc(Cl)cc(Cl)c1)c1ccccc1 (stereo not given)	i	.	.	.	.
Cc1ccc(C(=O)NCC(c2ccco2)N2CCc3ccccc3C2)cc1C (stereo not given)	-8.76*	-8.76	-28.5%*	i	i
SMILES	KCNQ2 block	KCNQ2 pot	KCNQ2 block conf	KCNQ1 spec	CHO parental ctr	others
Cc1ccc(OCc2nnc(SCC(=O)Nc3cccc4ccccc34)n2-c2ccccc2)cc1	-8.54*	-8.54	i	i	i
Cc1ccc(C(=O)N/C(=C\c2ccc(-c3cccc([N+](=O)[O-])c3)o2)C(=O)NCCCN(C)C)cc1	i	1.69	.	.	.
COc1ccccc1C1=NOC(Cn2c(NCCCO)nc3c2c(=O)n(C)c(=O)n3C)C1 (stereo not given)	i	0.64	.	.	.
O=C(Nc1ccccc1N1CCOCC1)c1cc(-c2ccco2)nc2ccccc12	-7.02*	-7.02	-54.0%*	-54.5%*	-50.0%*	KCNQ2 patch conf=+
COc1ccc(OC)c(C(C(=O)NC2CCCCC2)N(Cc2ccco2)C(=O)c2ccccn2)c1 (stereo not given)	i	.	.	.	.
COC(=O)N1C/C=C\C(c2ccc(OC)cc2)N(Cc2ccc(F)cc2)C(=O)C1 (stereo not given)	i	1.29	.	.	.
CCN=c1scc(-c2ccc(F)cc2)n1/N=C/c1ccccn1	i	0.94	.	.	.
CN1/C(=C\C(=O)Nc2cccc(Cl)c2)C(C)(C)c2ccccc21	-7.13*	-7.13	-20.5%*	i	i	KCNQ2 patch conf=i
COC(=O)C1=C(C)NC(C)=C(C(=O)OCC2CCCO2)C1c1cccc(Br)c1 (stereo not given)	i	.	.	.	.
Cc1nn(C(C)C(=O)N/N=C/c2ccc(N(C)C)cc2)c(C)c1[N+](=O)[O-] (stereo not given)	i	.	.	.	.
COc1cccc(-c2cc3nc(-c4ccccc4)cc(N4CCC5(CC4)OCCO5)n3n2)c1	-8.41*	-8.41	-31.5%*	i	i	KCNQ2 patch conf=i
COc1ccc2[nH]c3c(NCCC4=CCCCC4)ncnc3c2c1	-9.09*	-9.09	i	i	i

From PubChem
